# Compound activity: PubChem BioAssay, Buhrlage Lab, Dana-Farber Cancer Institute and Novartis Institutes for BioMedical Research (Cambridge, Mass)
# Only some compounds are listed: those with a hit (about 14% of all), similar ones and a draw of the others.
# USP28 block: inhibitors of human USP28 deubiquitinase; Ubiquitin carboxyl-terminal hydrolase 28 (Homo sapiens), Q96RU2; inhibition, % at 25 µM; 3% of 47,000 active; purified USP28, Ub-rhodamine cleavage fluorescence, 30 min; AID 1645857, 2021
# Target sequence (Q96RU2 whole entry, looked up): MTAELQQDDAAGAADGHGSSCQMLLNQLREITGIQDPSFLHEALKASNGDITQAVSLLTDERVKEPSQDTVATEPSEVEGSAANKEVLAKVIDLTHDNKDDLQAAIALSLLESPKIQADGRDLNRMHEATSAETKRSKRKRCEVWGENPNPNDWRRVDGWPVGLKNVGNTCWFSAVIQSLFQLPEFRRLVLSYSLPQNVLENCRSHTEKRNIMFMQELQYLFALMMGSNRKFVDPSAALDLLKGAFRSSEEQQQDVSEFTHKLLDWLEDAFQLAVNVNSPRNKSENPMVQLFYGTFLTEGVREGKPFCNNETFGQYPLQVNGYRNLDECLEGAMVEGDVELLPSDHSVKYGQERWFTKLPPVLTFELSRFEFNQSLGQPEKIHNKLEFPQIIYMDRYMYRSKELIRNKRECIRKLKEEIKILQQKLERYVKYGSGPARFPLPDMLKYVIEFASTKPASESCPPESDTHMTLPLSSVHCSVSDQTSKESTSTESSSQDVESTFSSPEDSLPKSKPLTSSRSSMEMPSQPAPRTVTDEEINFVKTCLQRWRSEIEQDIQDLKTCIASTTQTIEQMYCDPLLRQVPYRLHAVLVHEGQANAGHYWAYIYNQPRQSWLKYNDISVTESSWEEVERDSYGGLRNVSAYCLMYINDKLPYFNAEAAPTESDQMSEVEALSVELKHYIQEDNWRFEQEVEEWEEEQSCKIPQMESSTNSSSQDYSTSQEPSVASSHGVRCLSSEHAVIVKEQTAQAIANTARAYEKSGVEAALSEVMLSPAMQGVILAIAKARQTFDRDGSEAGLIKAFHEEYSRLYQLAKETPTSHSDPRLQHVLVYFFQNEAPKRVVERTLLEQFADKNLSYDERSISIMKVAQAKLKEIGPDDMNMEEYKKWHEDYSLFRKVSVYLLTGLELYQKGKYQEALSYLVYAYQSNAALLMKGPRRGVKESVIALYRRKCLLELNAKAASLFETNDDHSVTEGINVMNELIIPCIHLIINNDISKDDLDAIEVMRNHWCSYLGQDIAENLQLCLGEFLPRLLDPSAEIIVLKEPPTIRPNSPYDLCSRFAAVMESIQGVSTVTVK
# USP8 block: inhibitors of human USP8 deubiquitinase; 4.2% of 47,000 active; purified USP8, Ub-rhodamine cleavage fluorescence, 30 min; Ubiquitin carboxyl-terminal hydrolase 8 (Homo sapiens), P40818; inhibition, % at 20 µM
# USP10 inh: inhibitors of human USP10 deubiquitinase | inhibition, % at 20 µM | purified USP10, Ub-rhodamine fluorescence, 60 min | Ubiquitin carboxyl-terminal hydrolase 10 (Homo sapiens), Q14694 | AID 1645856, 2021 | 1.1% of 47,000 active
# USP17 block: inhibitors of human USP17 deubiquitinase; Ubiquitin carboxyl-terminal hydrolase 17-like protein 5 (Homo sapiens), A8MUK1; purified USP17, Ub-rhodamine cleavage fluorescence, 3 h; inhibition, % at 50 µM; 6.5% of 47,000 active; AID 1645855, 2021
# USP30 inh: inhibitors of human USP30 deubiquitinase; inhibition, % at 25 µM; AID 1645860, 2021; 5.3% of 47,000 active; purified USP30, Ub-rhodamine cleavage fluorescence; Ubiquitin carboxyl-terminal hydrolase 30 (Homo sapiens), Q70CQ3
# An asterisk follows results filed as active; i = inactive; · = not tested or not shown. Cut-off read from the data, not from the text of the source: active = inhibition above about 30%; inactive = the rest.
SMILES,USP28 block,USP8 block,USP10 inh,USP17 block,USP30 inh
COc1ccc(Cc2nnc(Nc3ccc(F)cc3)[nH]c2=O)cc1OC,10,18,1,4,35*
CN(C)c1ccc(-c2noc(C(=O)NCc3ccccn3)n2)cc1,14,-3,-1,45*,8
O=C(CCc1nnc2n(Cc3ccccc3)c(=O)c3ccccc3n12)NCC1CCCO1 (centres undefined),12,1,-1,11,30*
CC(C)CNC(=O)NC1CCN(c2nc(-c3cccnc3)nc3ccccc23)CC1,-10,5,-15,-7,-23
Cc1ccc(C)c(Cn2nnc3c(=O)[nH]c(C4CCN(S(=O)(=O)c5ccc(S(=O)(=O)N6CCOCC6)cc5)CC4)nc32)c1,15,56*,15,40*,33*
Cc1ccc(-c2ncc(C(=O)NC(C)c3ccccn3)c(-c3ccncc3)n2)cc1 (centres undefined),-37,6,-3,-42,-141
Cc1ccc(C)c(Cn2nnc3c(=O)[nH]c(C4CCN(S(=O)(=O)c5ccc(S(=O)(=O)NC6CCCC6)cc5)CC4)nc32)c1,21,-18,30,-8,-1
CCc1ccccc1Nc1cc(C(=O)NCc2cccs2)c2ccccc2n1,13,-13,8,6,6
CC(C)(C)c1ccc(C(=O)Nc2ccc(Cn3cncn3)cc2)cc1,56*,-13,-4,3,3
CC(C)c1cc(C(=O)Nc2ccccc2)c2cnn(C(C)C)c2n1,13,4,4,13,15
CN1CCN(c2ccccc2NC(=O)c2cc3c(s2)-c2ccccc2SC3)CC1,-2,9,7,-2,-2
c1ccc(-c2nn3c(-c4ccco4)nnc3c3ccccc23)cc1,0,8,1,1,-2
COc1ccc(NS(=O)(=O)c2cc(NC(=O)CCC(=O)c3ccc(F)cc3)ccc2C)cc1,2,2,9,-8,36*
Cc1oc(-c2ccc(C(=O)NCC3COCCO3)cc2)nc1CN1CCc2ccccc21 (centres undefined),57*,-12,-8,-9,-51
O=C(NC1CCCc2ccccc21)c1cnn(-c2ccccc2)c1-n1cccc1 (centres undefined),16,11,6,13,32*
Nc1nccc(/C=C/c2c(Cl)cccc2Cl)n1,10,19,10,31*,-8
COc1cccc(C(=O)Nc2cnc(-c3ccccc3)nc2)c1,4,3,1,4,1
COCCCN1Cc2cc3cc(OC)ccc3nc2OCC1=O,8,6,-2,15,5
O=C(Nc1ccc(F)cc1)c1cc(N2CCOCC2)nc2ccccc12,-16,-11,-5,-7,-19
O=C(Nc1ccccc1)c1ccc2noc(-c3ccc(F)cc3)c2c1,4,-59,-3,-7,-13
O=C(NC1CCCC1)C1CC(=O)N(c2cccc(-c3noc(-c4cccs4)n3)c2)C1 (centres undefined),-1,0,45*,61*,-41
Clc1ccc(-n2cc(-c3ccccc3)c3c(NCC4CCCO4)ncnc32)cc1 (centres undefined),-6,3,0,0,-4
CCCn1c(=O)c2sccc2n2c(CCC(=O)NCCC3=CCCCC3)nnc12,4,14,-1,5,2
Fc1ccc(Cn2nnc3c(N4CCOCC4)ncnc32)cc1,29,0,1,1,25
Cn1nc(C2CC2)cc1C(=O)N1CCC[C@]2(CCC(=O)N2)[C@H]1c1ccc(F)cc1,1,5,1,7,14
SMILES,USP28 block,USP8 block,USP10 inh,USP17 block,USP30 inh
Cc1ccc2c(c1)N(Cc1ccc(Cl)cc1)C(=O)CCS2,27,11,7,24,30*
O=C(COc1ncnc2ccccc12)Nc1ccc2c(c1)OC1(CCCC1)O2,26,58*,10,60*,10
O=C1COc2ccc(C(=O)COC(=O)c3ccc4ccccc4n3)cc2N1,-44,20,-7,44*,-195
O=C(NC1CCCCC1)c1nc[nH]c1C(=O)NCC1CCCCC1,-5,-7,5,2,0
O=C(c1cc2ccccc2o1)N1CC=C(c2ccccc2)CC1,34*,21,12,36*,50*
CC1=C[C@H]2N(c3ccc(C)cc31)[C@H](C(=O)C(C)(C)C)[C@@H](C(=O)c1ccccc1)[C@]21C(=O)Nc2ccccc21,-2,80*,-10,41*,-93
Cn1c(CCNC(=O)c2ccco2)nc2cc([N+](=O)[O-])ccc21,12,-84,3,-4,27
CN1CC(=O)N(C2CCNC2)Cc2c(NC3CCCCC3O)ncnc21 (centres undefined),-20,-181,-7,-39,-51
O=C(Cc1ccccc1)Nc1oc2ccccc2c(=O)c1-c1ccc2c(c1)OCO2,11,25,11,24,32*
O=C(CSc1nnc(NC(=O)c2ccc([N+](=O)[O-])cc2)s1)Nc1ccc(Br)cc1,13,-9,25,19,33*
Cc1ccc(NC(=O)c2cnc3c(c2)c(=O)n(C)c(=O)n3C)cc1,0,1,1,62*,19
COc1ccc(CCNc2nc(-c3ccccc3)cc(-c3ccccc3)c2C#N)cc1OC,-2,3,7,37*,26
O=C(Nc1ccccc1F)C1CCC(=O)N1S(=O)(=O)c1ccccc1 (centres undefined),-6,-9,7,-4,-21
Cc1cc2c3c([nH]c2cc1S(=O)(=O)N1CCCCC1C)CC(C)(C)CC3=O (centres undefined),-6,14,7,3,5
O=C(NCCN1CCCCC1)C1CCN(c2ccc(N3CCCCC3)nn2)CC1,20,6,-1,11,-3
COc1ccc(CNC(=O)Cn2cnc3ccccc32)cc1OC,-6,-1,1,1,-5
COc1ccc(C(=O)CN2C(=O)N(c3cccc(C)c3)S(=O)(=O)c3ccccc32)cc1,-2,0,6,-11,1
CC1CCN(CCc2nc3cc(NC(=O)NC4CCCCC4)ccc3n2C)CC1,-9,9,-2,3,-28
Cc1cc(C)c2cc(CN(C(=O)Nc3ccc(Cl)cc3)C3CCCC3)c(=O)[nH]c2c1,-6,24,26,8,36*
O=C(Cn1c(CN2CCCCC2)nc2sc3c(c2c1=O)CCCC3)N1CCc2ccccc21,-105,-20,-5,4,-325
CCN1CCc2c(OCC(=O)Nc3cc(C(F)(F)F)ccc3Cl)cccc2C1=O,33*,-55,-1,74*,98*
COc1cc(COc2ccc3c(C)c(CC(=O)N4CC[C@@]5(O)CCCC[C@H]5C4)c(=O)oc3c2C)cc(OC)c1OC,10,-5,4,48*,50*
O=S(=O)(NCCc1csc(-c2ccc(F)cc2)n1)c1ccc(F)cc1,14,14,7,17,12
